The text below walks through data of PubChem BioAssay.

SMILES strings stand for the structures. Where “and” joins values, the source holds several entries; their conditions need not be identical. Equal values may be shown once. The source holds several records for some structures; these can differ, active in one and inactive in another. Calls of active or inactive are those of the source.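 The calls were made as follows: active = z-score of at least 1.8 in each of two replicates, scored against plate mean and spread of sample wells; inactive = the rest.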

The nature of this assay: galactose survival enhancers in mitochondrial complex I cybrids – cell-based, galactose medium, ATP luminescence, primary screen (AID 1645843).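 Also: positive z means more ATP and so rescue of galactose-driven cybrid death.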 The settings on record: complex I mutant cybrid cells, 72 h, stronger effect = higher value.
Turning to `CCN(CC)CCOCCOC(=O)C1(c2ccccc2)CCCC1`, the z-score is -0.64 (inactive) and -0.655 (inactive).

For `C[N+](C)(C)CCOC(N)=O`, the z-score was 0.575 (inactive) and 0.535 (inactive).

As to `Cc1nnc(SCC2=C(C(=O)O)N3C(=O)[C@@H](NC(=O)Cn4cnnn4)[C@H]3SC2)s1`, the z-score was -0.3 (inactive).

As for `Clc1ccc(C(c2ccccc2Cl)C(Cl)Cl)cc1` (stereo unspecified), the z-score was -1.24 (inactive).

As to `COCCCC/C(=N\OCCN)c1ccc(C(F)(F)F)cc1`, the z-score is -0.665 (inactive) and -0.645 (inactive).

With `NS(=O)(=O)c1cc2c(cc1Cl)NC(C(Cl)Cl)NS2(=O)=O` (stereo unspecified), the z-score was -0.19 (inactive).

For `C[C@H]1c2cccc(O)c2C(O)=C2C(=O)[C@]3(O)C(O)=C(C(N)=O)C(=O)[C@@H](N(C)C)[C@@H]3[C@@H](O)[C@@H]21`, the z-score was 2.63 (active) and 2.23 (active).

For `CO[C@]12C[C@@H](COC(=O)c3cncc(Br)c3)CN(C)[C@@H]1Cc1cn(C)c3cccc2c13`, the z-score was 1.27 (inactive).

As for `Cc1c(Cl)cccc1Nc1ccccc1C(=O)O`, the z-score is 1.29 (inactive).

`NC(=O)c1ncn([C@@H]2O[C@H](CO)[C@@H](O)[C@H]2O)n1`: the z-score is 0.88 (inactive) and 1.56 (inactive).

As for `COC(=O)[C@@H]1[C@H]2C[C@H]3c4[nH]c5ccccc5c4CCN3C[C@@H]2CC[C@@H]1O`, the z-score is 0.525 (inactive) and 0.82 (inactive).

For `O=C1C(=O)c2ccccc2C(O)=C1C1CCC(c2ccc(Cl)cc2)CC1` (stereo unspecified), the z-score was -0.055 (inactive).

For `CN(Cc1cc(Br)cc(Br)c1N)C1CCCCC1`, the z-score is -1.71 (inactive).

As for `Cc1ccccc1N1C(=O)c2cc(S(N)(=O)=O)c(Cl)cc2NC1C` (stereo unspecified), the z-score was -0.04 (inactive).

For the compound `CS(=O)(=O)Nc1ccc([N+](=O)[O-])cc1Oc1ccccc1`, the z-score was 1.54 (inactive) and 2.81 (active) and 0.735 (inactive).

For the compound `Cc1nc2sccn2c(=O)c1CCN1CCC(=C(c2ccc(F)cc2)c2ccc(F)cc2)CC1`, the z-score was -1.37 (inactive) and -0.82 (inactive).

Take `CC(C)NNC(=O)c1ccncc1`: the z-score is 0.54 (inactive) and 0.67 (inactive).

On to `Cc1cc(C(C)(C)C)cc(C)c1CC1=NCCN1`, for which the z-score is -0.37 (inactive) and 0.085 (inactive).

For the compound `Clc1ccccc1C(c1ccccc1)(c1ccccc1)n1ccnc1`, the z-score was -1.52 (inactive) and -1.44 (inactive).

Consider `O=C(O)CCC(=O)c1ccc(-c2ccccc2)cc1`, for which the z-score is 0.975 (inactive).

On to `O=C(O)c1cccnc1Nc1cccc(C(F)(F)F)c1`, for which the z-score was -0.15 (inactive) and 0.22 (inactive).

Consider `CC[N+](CC)(CC)CCOc1cccc(OCC[N+](CC)(CC)CC)c1OCC[N+](CC)(CC)CC`, for which the z-score was 0.34 (inactive) and 0.415 (inactive).

As to `O=C(O)c1ccccc1Nc1cccc(C(F)(F)F)c1`, the z-score is 0.44 (inactive).

For the compound `COc1ccc(CN(CCN(C)C)c2ccccn2)cc1`, the z-score was -0.145 (inactive) and 0.84 (inactive) and 0.65 (inactive).

On to `NCCCC[C@H](N[C@@H](CCc1ccccc1)C(=O)O)C(=O)N1CCC[C@H]1C(=O)O`, for which the z-score was 0.245 (inactive).

For the compound `CCC1(C)CC(=O)NC1=O` (stereo unspecified), the z-score was 0.235 (inactive).

For the compound `CC(C)NCC(O)c1ccc2ccccc2c1` (stereo unspecified), the z-score was 0.85 (inactive) and 0.48 (inactive).

For `NNc1nncc2ccccc12`, the z-score is 0.12 (inactive).

In the case of `Cn1cnc2c1c(=O)[nH]c(=O)n2C`, the z-score was 0.475 (inactive).

Consider `Cc1cn[nH]c1`, for which the z-score is 0.65 (inactive).

With `CNC[C@H](O)c1cccc(O)c1`, the z-score is 0.64 (inactive).
